Measurements reported in PubChem BioAssay (Tox21).
Inconclusive results are not listed. Entries that show only a call come without a potency. The source made the active and inactive calls. Calls follow the shape of the full dose curve.

Assay: qHTS assay to identify small molecule antagonists of the sonic hedgehog signaling (Shh) pathway (AID 1259369); also: nearly all actives have a fitted effect of over 45% in size
Conditions: NIH/3T3 Gli1-Luc reporter, Shh antagonist, luminescence 24 h; series mostly up to 92.4 µM
From the text: U.S. Tox21 Program National Center for Advancing Translational Sciences [NCATS] NIH Chemical Genomics Center [NCGC] U.S. Environmental Protection Agency [EPA] National Institutes of Environmental Health Sciences [NIEHS] National Toxicology Program [NTP] U.S. Food and Drug Administration [FDA] Tox21 Assay Overview: The sonic hedgehog (Shh) pathway is essential for normal embryonic development. Dysregulation of the Shh pathway can cause severe developmental defects in organs. Therefore chemicals that interfere with the pathway are potential developmental toxicants. A cell line designated 3T3Gli1-Luc (DMB/OARSA/CFSAN/FDA, Laurel, MD), a NIH/3T3 derived clone containing stably integrated Gli1-Luc reporter is used to detect chemical interference of the Shh pathway, by changes in the expression of the firefly Luc gene under the control of the Gli1 transcriptional response element. This cell line was used to screen Tox21 libraries for identifying and prioritizing the potential developmental toxicants that interfere Shh pathway. Conditioned medium-stimulated mode was used to screen for chemicals inhibiting Shh signaling.
Tox21 Assay Protocol Summary: 3T3 Gli1-Luc cells were dispensed at 2,000 per well in 5uL of culture medium into white solid bottom 1536-well plates (Greiner Bio-One, Monroe, NC) using a Multidrop Combi (Thermo Scientific, Waltham, MA) dispenser. The assay plates were incubated at 37 C and 5% CO2 for 4hr, and then 23nL of compounds dissolved in DMSO and positive control were transferred using a Pintool station (Wako, San Diego, CA). The compound transfer was followed by the addition of 1ul conditioned medium or assay buffer using two separate tips of Flying Reagent Dispenser (FRD, Aurora Discovery, San Diego, CA). The assay plates were incubated at 37C and 5% CO2 for 24hr. For luciferase read, 4uL of Amplite Luciferase reporter gene assay reagent (AAT Bioquest, Inc. Sunnyvale, CA) was added to each well of the assay plates using FRD and incubated at room temperature for 30min. The luminescence signal was measured using a ViewLux plate reader (Perkin Elmer, Shelton, CT).
Potency is read from the fitted curve at half-maximal effect.

SMILES | Potency
CC1(C)CCC(Cc2ccc(Cl)cc2)C1(O)Cn1cncn1 (stereo not given) | 27.3 µM (active)
Cl/C=C\Cl | inactive
CN(N=O)c1ccc([N+](=O)[O-])cc1 | inactive
CC/C(=N\OC/C=C/Cl)C1=C(O)CC(C2CCOCC2)CC1=O (stereo not given) | inactive
CCC(Br)(CC)C(=O)NC(N)=O | inactive
O=NN1CCCCCC1 | inactive
Nc1ccc([N+](=O)[O-])cc1[N+](=O)[O-] | inactive
CCCCCCCCCCOC(=O)c1ccccc1C(=O)OCCCCCCCCCC | inactive
C=CCCl | inactive
O=NN1CCNCC1 | inactive
Oc1ccc(Cl)c(Cl)c1Cl | inactive
O=S1(=O)OC(c2cc(Br)c(O)c(Br)c2)(c2cc(Br)c(O)c(Br)c2)c2ccccc21 | 7.05 µM (active)
NC(=O)CI | inactive
C=CC(=O)OCC(C)O (stereo not given) | inactive
CC(C)N(CCC(C(N)=O)(c1ccccc1)c1ccccn1)C(C)C (stereo not given) | inactive
CCOP(=S)(OCC)SCSCC | inactive
C=CCC1([C@H](C)CCC)C(=O)NC(=O)NC1=O | inactive
O=C(CBr)c1ccccc1 | 34.6 µM (active)
CCOS(C)(=O)=O | inactive
Sc1ccccc1Cl | inactive

SMILES | Potency
COC(C)(C)CCC[C@H](C)C/C=C/C(C)=C/C(=O)OC(C)C | inactive
CCCCN=C=O | inactive
C#CCOC(C(=O)OCCN(C)C)(c1ccccc1)c1ccccc1 | inactive
Cn1sc(Cl)cc1=O | inactive
COP(=S)(Oc1cc(Cl)c(Br)cc1Cl)c1ccccc1 (stereo not given) | inactive
CCCCN(N=O)C(=N)N[N+](=O)[O-] | 27.9 µM (active)
CCCCNP(N)(N)=S | inactive
CCCCCCC#N | inactive
ClCC(Br)CBr (stereo not given) | inactive
COc1cc(CC(C)N)cc2c1OCO2 (stereo not given) | inactive
O=C(O)COc1ccc(Cl)cc1 | inactive
CN1C(=O)NC(=O)C(C)(C2=CCCCC2)C1=O (stereo not given) | inactive
Cc1ccc2ccccc2c1 | inactive
Nc1nc(N)nc(N)n1 | inactive
BrCCCCBr | inactive
COC(=O)C(Cl)C(=O)OC | inactive
O=C(NC(=O)c1c(F)cccc1F)Nc1cc(Cl)c(Oc2ncc(C(F)(F)F)cc2Cl)c(Cl)c1 | 23.3 µM (active)
CCCC(Cn1cncn1)c1ccc(Cl)cc1Cl (stereo not given) | 17.2 µM (active)
O=Cc1ccc2c(c1)OCO2 | inactive
c1ccoc1 | inactive
